Inconclusive results are not listed. A call without a number means that no potency is given here. Calls of active or inactive are those of the source. The call rests on the fitted dose curve; in most records, active means well fitted cell-killing curve with a large enough effect; inconclusive means small, poorly fitted or top-dose-only effect; inactive means no such curve, though single readings can be large or run the other way.
Test: qHTS of pediatric cancer cell lines to identify multiple opportunities for drug repurposing: Confirmatory screen for U-2 OS cells (AID 1347122); further: nearly all actives have a fitted effect of over 65% in size
Conditions: U-2 OS osteosarcoma cell viability; series mostly up to 45.9 µM
Description: Drug repurposing or repositioning has been offered as a strategy for drug development in oncology programs. This approach has special potential for childhood cancers and other rare or orphan diseases, where the expected return on new drug development has been a disincentive to pharmaceuticals.
In this project we exploit the poly-pharmacology of drugs to discover new indications via phenotypic screening of a panel of 19 well-characterized cell lines derived from solid tumors seen in children and adolescents. The goal is to identify approved drugs with previously unrecognized anticancer properties that has the potential to reveal new mechanisms and biological processes involved in carcinogenesis or drug resistance. We employed a titration-based paradigm (quantitative high-throughput screening or qHTS), where all compounds were tested at multiple concentrations for their effect on cell viability. Concentration-response curves (CRCs) were derived directly from the primary screen, and both potency and efficacy values were used to identify compounds with robust bioactivity profiles. We screened the NIH Chemical Genomics Center (NCGC) Pharmaceutical Collection (NPC) and Mechanism Interrogation Plate (MIPE) small molecule collections of approved and investigational compounds against these cell lines; and measured metabolically active cells after 48 hours of compound treatment as a proxy for cell viability.
Assay Submitter: Nathalia J. Martinez, National Center for Advancing Translational Sciences, National Institutes of Health, Rockville, MD, USA; email: natalia.martinez@nih.gov
[1] Shen, M et al. Quantitative high-throughput phenotypic screening of pediatric cancer cell lines identifies multiple opportunities for drug repurposing. Oncotarget 2017 Dec 19;9(4):4758-4772. PMID 29435139.
The cells were obtained from University of North Carolina (UNC), Pediatric Preclinical Testing Program (PPT), and Coriell Institute (CI).
qHTS cell viability assay:
Cells were assayed in growth media at a density of 500-1,000 cells/well. Five microliters of cells were dispensed into 1,536-well, white, solid-bottom, TC-treated plates (Greiner Bio One) using a multidrop dispenser and incubated at 37 degrees C, 5% CO2, under a humidified atmosphere for 5 hours. Twenty-three nanoliters of compounds and controls (neutral control DMSO or positive control bortezomib at final concentration of 2.3 µM) were subsequently transferred by Kalypsys pintool. For primary screens, the MIPE collection was tested at 11-point dilutions (final concentrations range from 0.78 nM to 46 µM) and the NPC collection at 8-point dilutions (final concentrations range from 0.59 nM to 46 µM). Compounds tested in follow-up screens were assayed at 11-point dilutions. Cells were incubated for 48 hours, followed by addition of 3 µL of CellTiter-Glo (Promega). After a 15 min incubation at room temperature, samples were analyzed for luminescence intensity using a ViewLux High-throughput CCD imager equipped with clear filters.
Potency means the concentration at half of the fitted maximal effect.

Compound	Potency
COc1ccc(C(=O)N2CCCC2=O)cc1	inactive
CN(C)C(=S)SSC(=S)N(C)C	3.69 µM (active)
O=C(O)Cc1ccccc1	inactive
Cc1ccc([N+](=O)[O-])[c]2c1[O][Hg]2	9.27 µM (active)
C[C@@H]1C[C@@H]([C@H](O)CC2CC(=O)NC(=O)C2)C(=O)[C@@H](C)C1	3.29 µM (active)
CCCCCCCCC(=O)NCc1ccc(O)c(OC)c1	inactive
COC(=O)C1=CCCN(C)C1	inactive
COc1ccc2c(C(=O)c3ccc(Cl)cc3)c(C)n(CC(=O)O)c2c1	inactive
CCCCCCCCCCCC[N+](C)(C)CCOc1ccccc1	13.1 µM (active)
CC1Sc2c(C(=O)O)c(=O)c3cc(F)c(N4CCNCC4)cc3n21 (configuration not stated)	inactive
CN1[C@@H]2CC[C@H]1CC(OC(=O)c1cc(Cl)cc(Cl)c1)C2 (some centres not stated)	inactive
CCc1ccc(C2CCNCC2)cc1	inactive

From PubChem BioAssay (NCATS)
